One sequence from paper PMC7862700, “An all-to-all approach to the identification of sequence-specific readers for epigenetic DNA modifications on cytosine” can be followed below.

Common to all, as to assay: DAPPL (digital affinity profiling via proximity ligation, sequencing); 10 mM Tris-HCl pH 7.5, 50 mM NaCl, 1 mM DTT, 4% glycerol, room temperature, 30 min; GST-TFs on glutathione beads, 16-mer random dsDNA library, 0.1% formaldehyde crosslink after washing; high values mean tight binding
In one assay the target is T1, FEV (Homo sapiens, UniProt Q99581 1-238).
T1 sequence: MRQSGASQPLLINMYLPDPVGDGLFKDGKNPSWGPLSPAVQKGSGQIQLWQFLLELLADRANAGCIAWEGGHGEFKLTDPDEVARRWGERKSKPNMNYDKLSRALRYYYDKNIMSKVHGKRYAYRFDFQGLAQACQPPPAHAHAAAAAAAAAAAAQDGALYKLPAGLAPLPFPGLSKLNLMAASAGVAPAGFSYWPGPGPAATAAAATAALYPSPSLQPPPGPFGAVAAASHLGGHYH
Particulars: protein: recombinant; tags: N-terminal GST; dsDNA, one strand shown. In short, it runs like this: (§1)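 Human transcription factors were made in yeast as GST fusions, captured on glutathione beads and barcoded with DNA. With a tag-only sample included, the pool was incubated with 200 nmole of a random double-stranded 16-mer DNA library in Tris/NaCl/DTT/glycerol buffer at room temperature for 30 min, then crosslinked with 0.1% formaldehyde after washing, ligated by proximity, amplified and sequenced. For binding signal, each hexamer's read frequency for a factor is divided by its frequency for the tag-only sample.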

The target of another assay is ETV5 (Homo sapiens, UniProt P41161 1-510). The settings on record: protein: recombinant; tags: N-terminal GST; dsDNA, one strand shown. In short, it runs like this:
as §1

Another assay deals with HSF1 (Homo sapiens, UniProt Q00613 1-529). Particulars: protein: recombinant; tags: N-terminal GST; chain copies: 3; dsDNA, one strand shown. The method, boiled down: as §1
The target in a further assay is T2, SPIC (Homo sapiens, UniProt Q8N5J4 1-248).
T2 sequence: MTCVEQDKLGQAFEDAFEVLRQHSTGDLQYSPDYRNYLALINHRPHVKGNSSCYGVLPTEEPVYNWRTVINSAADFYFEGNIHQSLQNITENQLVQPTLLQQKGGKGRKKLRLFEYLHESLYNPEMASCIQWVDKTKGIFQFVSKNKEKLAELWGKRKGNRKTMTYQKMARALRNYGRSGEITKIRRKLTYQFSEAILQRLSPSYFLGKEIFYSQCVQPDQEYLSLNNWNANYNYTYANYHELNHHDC
The settings on record: protein: recombinant; tags: N-terminal GST; dsDNA, one strand shown. In short, it runs like this:
as §1

The next assay concerns the target ELF4 (Homo sapiens, UniProt Q99607 1-663). Particulars: protein: recombinant; tags: N-terminal GST; dsDNA, one strand shown. In short, it runs like this:
as §1

The next assay concerns the target T3, ELK4 (Homo sapiens, UniProt P28324-2 1-405).
T3 sequence: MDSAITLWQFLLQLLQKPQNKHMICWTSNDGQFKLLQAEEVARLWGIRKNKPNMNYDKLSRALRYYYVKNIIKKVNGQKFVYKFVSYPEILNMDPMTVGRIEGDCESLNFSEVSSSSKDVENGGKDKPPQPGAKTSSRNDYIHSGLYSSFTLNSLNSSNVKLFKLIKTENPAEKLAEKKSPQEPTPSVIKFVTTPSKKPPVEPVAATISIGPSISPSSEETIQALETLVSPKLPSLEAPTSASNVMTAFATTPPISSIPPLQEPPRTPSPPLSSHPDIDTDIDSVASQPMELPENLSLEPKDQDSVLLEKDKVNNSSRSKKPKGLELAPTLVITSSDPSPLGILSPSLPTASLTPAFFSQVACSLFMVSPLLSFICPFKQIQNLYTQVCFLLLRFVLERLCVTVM
The settings on record: protein: recombinant; tags: N-terminal GST; dsDNA, one strand shown. In short, it runs like this:
as §1

A further assay deals with T4, ETV2 (Homo sapiens, UniProt O00321 1-342).
T4 sequence: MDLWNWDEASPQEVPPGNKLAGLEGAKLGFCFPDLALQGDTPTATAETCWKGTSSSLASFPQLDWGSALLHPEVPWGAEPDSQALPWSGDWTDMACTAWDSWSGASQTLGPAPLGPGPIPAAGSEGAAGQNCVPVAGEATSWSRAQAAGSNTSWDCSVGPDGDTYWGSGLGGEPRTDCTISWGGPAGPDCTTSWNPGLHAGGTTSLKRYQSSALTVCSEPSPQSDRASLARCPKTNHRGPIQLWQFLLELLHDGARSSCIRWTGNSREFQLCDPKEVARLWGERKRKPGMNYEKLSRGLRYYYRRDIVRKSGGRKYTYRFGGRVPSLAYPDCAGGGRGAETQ
Particulars: protein: recombinant; tags: N-terminal GST; dsDNA, one strand shown. The method, boiled down:
as §1

The next assay concerns the target T5, ELF3 (Homo sapiens, UniProt P78545 1-371).
T5 sequence: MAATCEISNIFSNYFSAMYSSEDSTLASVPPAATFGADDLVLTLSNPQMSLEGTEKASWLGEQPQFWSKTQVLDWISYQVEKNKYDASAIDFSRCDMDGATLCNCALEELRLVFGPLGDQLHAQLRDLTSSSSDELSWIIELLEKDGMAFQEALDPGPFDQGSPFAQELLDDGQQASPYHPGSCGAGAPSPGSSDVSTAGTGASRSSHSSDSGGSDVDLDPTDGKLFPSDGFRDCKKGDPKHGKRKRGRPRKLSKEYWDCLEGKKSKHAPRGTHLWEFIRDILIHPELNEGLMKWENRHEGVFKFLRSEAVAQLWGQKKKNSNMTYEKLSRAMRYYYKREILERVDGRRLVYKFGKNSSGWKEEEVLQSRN
The settings on record: protein: recombinant; tags: N-terminal GST; dsDNA, one strand shown. The method, boiled down:
as §1

Another assay has as its target CRX (Homo sapiens, UniProt O43186 1-299). Particulars: protein: recombinant; tags: N-terminal GST; dsDNA, one strand shown. The method, boiled down: as §1
The target of a further assay is ETV1 (Homo sapiens, UniProt P50549 1-477). Particulars: protein: recombinant; tags: N-terminal GST; dsDNA, one strand shown. The method, boiled down:
as §1

The target in another assay is T6, ERF (Homo sapiens, UniProt P50548 1-548).
T6 sequence: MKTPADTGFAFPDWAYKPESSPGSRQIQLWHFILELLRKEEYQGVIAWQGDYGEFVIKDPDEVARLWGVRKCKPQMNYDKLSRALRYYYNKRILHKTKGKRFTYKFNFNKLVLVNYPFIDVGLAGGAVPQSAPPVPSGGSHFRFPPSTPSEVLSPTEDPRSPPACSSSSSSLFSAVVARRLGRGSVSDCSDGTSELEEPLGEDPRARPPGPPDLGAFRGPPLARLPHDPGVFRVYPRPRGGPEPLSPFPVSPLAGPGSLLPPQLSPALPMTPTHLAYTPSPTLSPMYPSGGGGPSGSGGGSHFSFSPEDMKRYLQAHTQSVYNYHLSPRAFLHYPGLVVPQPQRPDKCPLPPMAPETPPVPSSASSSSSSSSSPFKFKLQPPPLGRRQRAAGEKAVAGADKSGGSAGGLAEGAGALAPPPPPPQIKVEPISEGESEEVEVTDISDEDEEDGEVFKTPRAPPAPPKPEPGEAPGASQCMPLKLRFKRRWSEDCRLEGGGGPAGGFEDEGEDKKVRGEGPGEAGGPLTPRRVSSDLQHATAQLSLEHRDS
The settings on record: protein: recombinant; tags: N-terminal GST; dsDNA, one strand shown. In short, it runs like this: as §1

Another assay has as its target T7, ETV3L (Homo sapiens, UniProt Q6ZN32 1-361).
T7 sequence: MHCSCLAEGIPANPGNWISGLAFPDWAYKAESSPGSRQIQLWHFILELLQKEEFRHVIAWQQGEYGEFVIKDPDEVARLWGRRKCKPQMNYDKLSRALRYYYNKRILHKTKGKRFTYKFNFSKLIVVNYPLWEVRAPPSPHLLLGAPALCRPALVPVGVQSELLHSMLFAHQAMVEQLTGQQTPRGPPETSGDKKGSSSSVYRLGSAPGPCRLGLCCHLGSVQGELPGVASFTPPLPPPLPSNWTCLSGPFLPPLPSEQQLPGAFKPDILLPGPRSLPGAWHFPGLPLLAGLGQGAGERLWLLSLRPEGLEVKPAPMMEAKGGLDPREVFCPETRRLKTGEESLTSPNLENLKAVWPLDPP
The settings on record: protein: recombinant; tags: N-terminal GST; dsDNA, one strand shown. The method, boiled down:
as §1

The target of a further assay is T8, ETS2 (Homo sapiens, UniProt P15036 1-469).
T8 sequence: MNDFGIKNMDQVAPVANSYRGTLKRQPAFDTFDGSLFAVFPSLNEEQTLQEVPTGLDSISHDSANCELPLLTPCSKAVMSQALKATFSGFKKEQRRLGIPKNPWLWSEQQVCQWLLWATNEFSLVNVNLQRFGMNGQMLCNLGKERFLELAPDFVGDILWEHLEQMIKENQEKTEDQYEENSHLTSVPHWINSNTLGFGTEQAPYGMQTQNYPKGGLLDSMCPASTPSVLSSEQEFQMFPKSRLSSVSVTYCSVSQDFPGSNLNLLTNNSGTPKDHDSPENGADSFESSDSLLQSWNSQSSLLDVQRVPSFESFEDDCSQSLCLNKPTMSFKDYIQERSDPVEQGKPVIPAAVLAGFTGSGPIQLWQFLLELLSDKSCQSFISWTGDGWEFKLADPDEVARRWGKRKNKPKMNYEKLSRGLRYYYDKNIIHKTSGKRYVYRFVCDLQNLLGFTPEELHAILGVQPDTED
The settings on record: protein: recombinant; tags: N-terminal GST; dsDNA, one strand shown. The method, boiled down:
as §1

Another assay addresses T9, SPDEF (Homo sapiens, UniProt O95238 1-335).
T9 sequence: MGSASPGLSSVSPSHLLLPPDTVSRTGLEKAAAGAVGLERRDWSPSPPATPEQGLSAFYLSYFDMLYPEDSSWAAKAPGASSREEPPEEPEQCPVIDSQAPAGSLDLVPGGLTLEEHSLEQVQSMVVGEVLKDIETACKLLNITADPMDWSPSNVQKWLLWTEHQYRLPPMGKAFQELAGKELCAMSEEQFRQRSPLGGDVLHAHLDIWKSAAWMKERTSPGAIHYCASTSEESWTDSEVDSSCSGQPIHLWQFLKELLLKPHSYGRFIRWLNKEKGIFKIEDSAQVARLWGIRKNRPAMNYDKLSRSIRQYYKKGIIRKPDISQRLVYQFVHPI
The settings on record: protein: recombinant; tags: N-terminal GST; dsDNA, one strand shown. In short, it runs like this: as §1

The next assay addresses T10, ETV7 (Homo sapiens, UniProt Q9Y603 1-341).
T10 sequence: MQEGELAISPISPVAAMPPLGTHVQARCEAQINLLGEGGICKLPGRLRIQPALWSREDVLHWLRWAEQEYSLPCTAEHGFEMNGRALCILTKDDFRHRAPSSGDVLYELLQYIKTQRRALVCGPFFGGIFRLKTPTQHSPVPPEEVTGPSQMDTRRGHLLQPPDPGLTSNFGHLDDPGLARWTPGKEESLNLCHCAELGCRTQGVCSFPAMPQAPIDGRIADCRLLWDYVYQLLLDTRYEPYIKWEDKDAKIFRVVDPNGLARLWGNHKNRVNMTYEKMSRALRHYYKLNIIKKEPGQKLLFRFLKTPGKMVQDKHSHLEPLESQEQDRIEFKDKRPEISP
The settings on record: protein: recombinant; tags: N-terminal GST; dsDNA, one strand shown. In short, it runs like this:
as §1

A further assay deals with T11, ELF5 (Homo sapiens, UniProt Q9UKW6-2 1-255).
T11 sequence: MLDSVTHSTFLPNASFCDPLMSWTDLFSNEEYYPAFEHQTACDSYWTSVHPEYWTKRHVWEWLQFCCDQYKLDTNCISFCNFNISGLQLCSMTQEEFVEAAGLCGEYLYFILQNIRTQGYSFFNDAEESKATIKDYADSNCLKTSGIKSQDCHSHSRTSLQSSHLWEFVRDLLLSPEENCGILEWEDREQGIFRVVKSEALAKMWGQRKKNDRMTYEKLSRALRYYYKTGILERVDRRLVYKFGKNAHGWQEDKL
The settings on record: protein: recombinant; tags: N-terminal GST; dsDNA, one strand shown. The method, boiled down:
as §1

The target of another assay is T12, ETV3 (Homo sapiens, UniProt P41162-2 1-143).
T12 sequence: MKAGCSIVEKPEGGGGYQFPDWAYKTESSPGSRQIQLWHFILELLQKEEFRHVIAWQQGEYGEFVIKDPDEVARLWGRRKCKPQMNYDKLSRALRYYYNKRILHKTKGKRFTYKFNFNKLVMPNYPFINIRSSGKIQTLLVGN
The settings on record: protein: recombinant; tags: N-terminal GST; dsDNA, one strand shown. In short, it runs like this:
as §1

The target in another assay is ETV6 (Homo sapiens, UniProt P41212 1-452). The settings on record: protein: recombinant; tags: N-terminal GST; dsDNA, one strand shown. In short, it runs like this: as §1
Sequence of ETV6 (P41212 whole entry): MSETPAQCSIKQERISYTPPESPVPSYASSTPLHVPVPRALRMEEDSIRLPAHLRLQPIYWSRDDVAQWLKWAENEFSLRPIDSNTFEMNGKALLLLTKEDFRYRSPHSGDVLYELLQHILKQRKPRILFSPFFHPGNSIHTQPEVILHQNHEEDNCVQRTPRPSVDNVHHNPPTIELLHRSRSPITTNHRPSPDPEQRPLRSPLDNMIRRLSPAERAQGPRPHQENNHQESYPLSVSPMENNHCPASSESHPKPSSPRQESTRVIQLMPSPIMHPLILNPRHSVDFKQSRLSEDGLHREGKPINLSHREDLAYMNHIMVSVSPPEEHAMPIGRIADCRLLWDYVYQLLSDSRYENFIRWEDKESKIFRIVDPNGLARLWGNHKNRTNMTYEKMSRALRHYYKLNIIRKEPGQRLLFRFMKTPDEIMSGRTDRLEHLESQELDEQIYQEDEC

Sequence of HSF1 (Q00613 whole entry): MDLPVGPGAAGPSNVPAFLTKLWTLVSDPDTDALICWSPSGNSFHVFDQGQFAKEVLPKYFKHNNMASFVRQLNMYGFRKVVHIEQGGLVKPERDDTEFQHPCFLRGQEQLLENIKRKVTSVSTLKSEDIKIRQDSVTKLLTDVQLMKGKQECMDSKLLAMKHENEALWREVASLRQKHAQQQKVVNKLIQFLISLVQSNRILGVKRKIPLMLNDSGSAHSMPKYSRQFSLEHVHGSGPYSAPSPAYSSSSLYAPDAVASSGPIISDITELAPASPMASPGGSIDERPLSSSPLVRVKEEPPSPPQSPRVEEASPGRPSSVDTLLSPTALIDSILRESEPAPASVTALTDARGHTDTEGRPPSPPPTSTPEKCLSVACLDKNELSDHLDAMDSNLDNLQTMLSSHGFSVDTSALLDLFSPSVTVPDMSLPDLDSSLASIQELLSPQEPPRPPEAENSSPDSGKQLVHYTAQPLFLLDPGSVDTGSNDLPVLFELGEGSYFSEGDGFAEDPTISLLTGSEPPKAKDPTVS
Sequence of ETV1 (P50549 whole entry): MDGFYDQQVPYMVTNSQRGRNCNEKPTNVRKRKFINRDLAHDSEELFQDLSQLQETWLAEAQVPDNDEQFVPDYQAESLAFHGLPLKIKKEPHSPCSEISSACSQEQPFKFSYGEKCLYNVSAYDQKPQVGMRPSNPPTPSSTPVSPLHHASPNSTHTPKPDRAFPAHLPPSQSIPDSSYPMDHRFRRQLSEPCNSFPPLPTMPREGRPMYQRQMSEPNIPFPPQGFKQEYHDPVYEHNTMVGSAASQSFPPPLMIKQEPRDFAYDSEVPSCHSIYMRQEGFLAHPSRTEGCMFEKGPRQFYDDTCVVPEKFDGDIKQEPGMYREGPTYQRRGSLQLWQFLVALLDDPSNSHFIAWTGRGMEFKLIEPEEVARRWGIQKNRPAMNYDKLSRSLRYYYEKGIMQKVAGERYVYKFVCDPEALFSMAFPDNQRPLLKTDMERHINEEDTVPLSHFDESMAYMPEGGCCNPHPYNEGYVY
Sequence of CRX (O43186 whole entry): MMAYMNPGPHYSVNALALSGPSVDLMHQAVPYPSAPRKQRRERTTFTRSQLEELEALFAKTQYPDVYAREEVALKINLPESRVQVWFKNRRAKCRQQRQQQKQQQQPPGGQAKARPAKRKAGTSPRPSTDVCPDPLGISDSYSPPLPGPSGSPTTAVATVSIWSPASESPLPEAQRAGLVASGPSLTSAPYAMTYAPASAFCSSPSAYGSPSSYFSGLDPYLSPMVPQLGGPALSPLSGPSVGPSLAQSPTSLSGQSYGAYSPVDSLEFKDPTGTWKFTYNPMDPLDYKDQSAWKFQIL
Sequence of ETV5 (P41161 whole entry): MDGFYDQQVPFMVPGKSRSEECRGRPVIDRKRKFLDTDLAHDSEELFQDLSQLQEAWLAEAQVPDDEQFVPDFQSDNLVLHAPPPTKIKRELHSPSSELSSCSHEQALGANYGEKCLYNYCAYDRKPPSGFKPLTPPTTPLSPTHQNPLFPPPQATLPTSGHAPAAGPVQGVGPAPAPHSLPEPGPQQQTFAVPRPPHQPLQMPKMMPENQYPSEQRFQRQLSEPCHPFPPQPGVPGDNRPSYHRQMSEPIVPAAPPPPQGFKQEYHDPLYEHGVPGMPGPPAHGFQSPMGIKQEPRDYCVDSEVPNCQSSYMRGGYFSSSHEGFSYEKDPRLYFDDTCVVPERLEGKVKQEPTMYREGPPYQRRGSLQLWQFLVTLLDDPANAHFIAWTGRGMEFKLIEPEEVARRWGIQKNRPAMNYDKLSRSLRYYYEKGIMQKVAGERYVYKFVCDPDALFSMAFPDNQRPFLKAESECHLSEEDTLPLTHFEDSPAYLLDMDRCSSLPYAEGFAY
Sequence of ELF4 (Q99607 whole entry): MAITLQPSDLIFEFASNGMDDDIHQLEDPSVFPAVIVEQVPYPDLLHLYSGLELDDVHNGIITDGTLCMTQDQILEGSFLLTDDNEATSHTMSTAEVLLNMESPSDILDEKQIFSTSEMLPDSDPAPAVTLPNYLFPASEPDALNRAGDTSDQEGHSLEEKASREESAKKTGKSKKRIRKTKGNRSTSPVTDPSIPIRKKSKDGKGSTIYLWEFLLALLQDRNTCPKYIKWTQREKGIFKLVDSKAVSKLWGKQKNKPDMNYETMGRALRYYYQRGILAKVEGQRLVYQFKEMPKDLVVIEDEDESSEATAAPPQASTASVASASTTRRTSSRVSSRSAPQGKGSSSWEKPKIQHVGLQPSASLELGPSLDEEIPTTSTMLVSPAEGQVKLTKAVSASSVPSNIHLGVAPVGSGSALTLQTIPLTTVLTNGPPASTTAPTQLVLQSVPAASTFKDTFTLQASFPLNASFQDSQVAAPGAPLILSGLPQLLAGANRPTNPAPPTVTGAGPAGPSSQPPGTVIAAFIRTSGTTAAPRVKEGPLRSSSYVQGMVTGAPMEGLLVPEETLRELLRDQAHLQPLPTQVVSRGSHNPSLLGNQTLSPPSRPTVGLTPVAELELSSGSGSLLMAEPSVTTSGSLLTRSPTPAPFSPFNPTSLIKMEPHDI

As to GTTCTT, the binding signal with FEV is 1.11 fold enrichment (6-mer frequency, TF over GST control); with ETV5, 1.23 fold enrichment (6-mer frequency, TF over GST control); with HSF1, 1.36 fold enrichment (6-mer frequency, TF over GST control); with SPIC it was 1.12 fold enrichment (6-mer frequency, TF over GST control); in the assay with ELF4, 1.18 fold enrichment (6-mer frequency, TF over GST control); with ELK4, 1.23 fold enrichment (6-mer frequency, TF over GST control). The binding signal is 1.15 fold enrichment (6-mer frequency, TF over GST control) in the assay with ETV2; 1.31 fold enrichment (6-mer frequency, TF over GST control) with ELF3; 1.12 fold enrichment (6-mer frequency, TF over GST control) in the assay with CRX; 1.21 fold enrichment (6-mer frequency, TF over GST control) with ETV1; 1.16 fold enrichment (6-mer frequency, TF over GST control) in the assay with ERF; 1.28 fold enrichment (6-mer frequency, TF over GST control) in the assay with ETV3L. The binding signal in the assay with ETS2 is 1.2 fold enrichment (6-mer frequency, TF over GST control); in the assay with SPDEF, 1.06 fold enrichment (6-mer frequency, TF over GST control); with ETV7, 1.18 fold enrichment (6-mer frequency, TF over GST control); in the assay with ELF5 it was 1.24 fold enrichment (6-mer frequency, TF over GST control); in the assay with ETV3, 1.09 fold enrichment (6-mer frequency, TF over GST control); with ETV6, 1.15 fold enrichment (6-mer frequency, TF over GST control).
